In PubChem BioAssay AID1779 (Sanford-Burnham Center for Chemical Genomics, 2009) one finds inhibition data, which are given here for 61 compounds.

About 160 (0.055%) of roughly 290,000 compounds were called active. Many of the other results were omitted from the sample, so actives are more common in it than they were. Values without a mark were called inactive. Rule as the data show it: active = inhibition above about 50%; inactive = the rest.

For this assay, the target named is Tyrosine-protein phosphatase non-receptor type 22 (Homo sapiens) (UniProt Q9Y2R2). Put plainly: inhibitors of LYP phosphatase, biochemical, fluorescence intensity, uHTS (AID 1779).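 Also: plate controls were vehicle with enzyme for no effect and no enzyme for full effect.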 Conditions: recombinant LYP phosphatase, at 11.5 µM, hits give high values.
Tyrosine-protein phosphatase non-receptor type 22 (Homo sapiens), sequence (Q9Y2R2 whole entry, looked up): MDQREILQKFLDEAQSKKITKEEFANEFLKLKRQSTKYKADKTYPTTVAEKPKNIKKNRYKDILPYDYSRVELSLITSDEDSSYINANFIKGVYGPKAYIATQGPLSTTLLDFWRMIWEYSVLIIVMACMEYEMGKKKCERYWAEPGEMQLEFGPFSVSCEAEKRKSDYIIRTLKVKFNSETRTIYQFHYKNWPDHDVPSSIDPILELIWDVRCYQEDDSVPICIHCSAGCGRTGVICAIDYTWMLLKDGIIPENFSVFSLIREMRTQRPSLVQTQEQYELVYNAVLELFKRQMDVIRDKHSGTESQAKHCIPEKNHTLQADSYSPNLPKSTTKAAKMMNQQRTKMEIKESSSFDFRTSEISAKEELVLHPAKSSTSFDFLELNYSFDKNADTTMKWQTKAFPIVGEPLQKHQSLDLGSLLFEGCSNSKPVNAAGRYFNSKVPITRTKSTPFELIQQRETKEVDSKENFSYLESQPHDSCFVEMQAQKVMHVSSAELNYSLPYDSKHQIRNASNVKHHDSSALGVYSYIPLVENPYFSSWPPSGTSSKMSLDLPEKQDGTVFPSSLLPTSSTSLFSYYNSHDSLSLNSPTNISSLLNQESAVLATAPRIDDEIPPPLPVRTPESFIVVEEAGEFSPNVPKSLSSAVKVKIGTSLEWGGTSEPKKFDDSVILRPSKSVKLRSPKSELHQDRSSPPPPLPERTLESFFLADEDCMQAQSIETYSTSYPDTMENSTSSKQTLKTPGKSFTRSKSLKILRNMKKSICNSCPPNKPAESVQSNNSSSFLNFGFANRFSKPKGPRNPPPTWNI
The term inhibition denotes the drop in the measured response relative to a control, in per cent. As to `Cc1cccc(NC(=O)CN2CCOCC2)c1C`, the inhibition is -9.5%.
Take `O=C(O)c1cccc(-n2cccc2/C=C2/NC(=O)N(c3cccc(Cl)c3)C2=O)c1`: the inhibition was 0.3%.
For `C=CCc1cccc2cc(C(=O)Nc3ccc(S(=O)(=O)Nc4nnc(CC)s4)cc3)c(=O)oc12`, the inhibition was 71.3% (active).
In the case of `COCCCNc1nc2c(-c3ccc(C)cc3)nnn2c2ccccc12`, the inhibition is -6.1%.
Take `Nc1nc(NCCN2CCOCC2)nc(NCc2ccccc2)c1[N+](=O)[O-]`: the inhibition was -6%.
Take `COc1ccc(Cn2c3nc4ccccc4nc3c3c(=O)n(Cc4ccco4)cnc32)cc1`: the inhibition is 24.1%.
The same measure for `CCn1cc(CNC(=O)c2cccc([N+](=O)[O-])c2)cn1`: -11.2%; for `Cc1ccccc1Cn1cc(NC(=O)c2nn(C)cc2Cl)cn1`: 60.2% (active).
Then `CCOc1ccccc1/C=N/OCC(=O)NCc1ccc(F)cc1`, with -5.5%.
In the case of `OCC1(CCc2ccccc2)CCN(Cc2cc(Cl)ccc2O)CC1`, the inhibition was -10.5%.
`C[C@H](NC(=O)Nc1cccc(C(F)(F)F)c1)C(=O)O`: the inhibition was -5.3%.
The same measure for `O=C(CS(=O)CC(=O)Nc1ccc(Cl)cc1)NCC1OCCc2ccccc21` (stereo unspecified): 52.3% (active); for `Cc1ccc([C@@H]2[C@@H]3C(=O)N(C)C(=O)[C@@H]3[C@]3(C)C(=O)N(CCO)CC(=O)N23)o1`: -10.2%.
Regarding `O=C(COC(=O)COc1ccc(Cl)cc1)Nc1ccc(F)c([N+](=O)[O-])c1`, the inhibition was 2.2%.
With `CCOC(=O)NC(=O)C(=CNc1cccc(C)c1)C(=O)NC(=O)OCC`, the inhibition was -4.7%.
Turning to `Cc1nn(Cc2cccc(C(=O)NCC(C)C)c2)c(C)c1Br`, the inhibition is -3.3%.
For `CCOC(=O)c1sc2nc3c(SCC(=O)O)cc(C(=O)c4cc(F)ccc4O)cn3c(=O)c2c1C`, the inhibition is 5.2%.
In the case of `COc1cc2c(C#N)c(N3CCCCC3)nc(N)c2c(N)n1`, the inhibition was -1.1%.
The same measure for `CCC(=O)N(Cc1cc2cc(OC)ccc2[nH]c1=O)c1cccc(C)c1`: -4.9%.
With `O=C(O)CCCN1C(=O)/C(=C\c2ccc(-c3nc4ccccc4s3)o2)SC1=S`, the inhibition is 6.8%.
For `CC(=O)Nc1ccc(NC(=O)C2C3C=CC(C3)C2C(=O)O)cc1` (stereo unspecified), the inhibition was -6.4%.
Regarding `N#Cc1ccc(N/N=C/c2cn(-c3ccccc3)nc2-c2ccccc2)c([N+](=O)[O-])c1`, the inhibition was -1.1%.
For `Cc1ccc(C)n1-c1ccc(-c2ccn[nH]2)cc1`, the inhibition was 50% (active).
In the case of `COc1cc2c(cc1OC)-c1nnc(-c3ccco3)n1C1(CCCC1)C2`, the inhibition is -4.3%.
In the case of `CCCN1C(=O)C(O)(CC(=O)c2ccc3c(c2)OCCO3)c2ccccc21` (stereo unspecified), the inhibition was 3.1%.
For the compound `CC(=O)Nc1ccc(NC(=O)CSc2ccc(-c3sc(C)nc3C)nn2)cc1`, the inhibition was -10.3%.
Turning to `COc1ccc(NC(=O)CC#N)cc1OC`, the inhibition is 0.1%.
Take `CCC(C)(C(=O)NC1CCCC1)N(C(=O)c1cnccn1)c1c(C)n(C)n(-c2ccccc2)c1=O` (stereo unspecified): the inhibition is 1.7%.
For `CCOC(=O)CC1(NC(=O)c2cc(COc3cncc(Cl)c3)on2)CCCCC1`, the inhibition is 54.6% (active).
As to `N#C/C(=C\c1ccccc1O)C(=O)Nc1cccnc1`, the inhibition is -9%.
As to `CSc1nc2ccc(NS(=O)(=O)c3ccc(Cl)s3)cc2s1`, the inhibition is 1.1%.
Turning to `CCCC(=O)NCCc1cc2ccc(C)c(C)c2[nH]c1=O`, the inhibition is 67.2% (active).
As to `CCC1=C(OC(=O)N(CC)CC)N2C(=O)OC(=NCC3CC3)[C@]2(C)[C@H]2C1=CC[C@H]1C(=O)NC(=O)[C@H]12`, the inhibition is -0.8%.
Take `O=C(NCc1ccccc1)C(c1ccccc1F)N(CC1CCCO1)C(=O)c1ccccn1` (stereo unspecified): the inhibition is -7.1%.
As for `CCCc1cc(C(=O)NC2CCCN(Cc3ccccc3F)C2)no1` (stereo unspecified), the inhibition was -1.5%.
Turning to `CCC(C)NCCOCCOc1ccc(Cl)cc1Br` (stereo unspecified), the inhibition is -3.3%.
With `Cc1cccc(NC(=O)Nc2cccc(C)n2)n1`, the inhibition is -5.9%.
As to `COc1ccc(Cc2nnc(NC(=O)c3ccccc3F)s2)cc1OC`, the inhibition was 66.6% (active).
On to `CCOC(=O)c1ccc(-c2ccc3c(=O)c4ccccc4n(C)c3c2)cc1F`, for which the inhibition is -15.2%.
With `NC(=O)CC(NC(=O)Cc1ccc(Br)cc1)c1ccc(NC2CCC2)c([N+](=O)[O-])c1` (stereo unspecified), the inhibition was -1.3%.
For the compound `COc1ccc(C(C(=O)NC2CCCC2)N2CCc3ccccc32)cc1` (stereo unspecified), the inhibition is 88.2% (active).
For `COC(=O)c1[nH]c2ccccc2c1NC(=O)c1ccccc1F`, the inhibition is -5.7%.
Then `O=C(Nc1ccccc1)C1=C[C@@H](C2CCCCC2)C[C@@H](OCCCCO)O1`, with 2.1%.
The same measure for `CCNS(=O)(=O)c1cc(S(C)(=O)=O)ccc1Cl`: 85.1% (active); for `Cc1ccc2c(c1)N(C(=O)CCC(=O)NCc1cccc(Br)c1)CC(C)O2` (stereo unspecified): 90.4% (active); for `Cc1cccc(C)c1NC(=O)Cn1c(=O)n(CCCC(=O)NC2CCN(Cc3ccccc3)CC2)c(=O)c2ccccc21`: -5.3%.
Then `Cc1occc1C(=O)NNS(=O)(=O)c1ccc([N+](=O)[O-])cc1`, with -10.5%.
As for `CCOC(=O)CC1(NC(=O)c2cc(COc3cccc(OC)c3)on2)CCCCC1`, the inhibition was 4.4%.
For `COC(=O)C(C)n1cnc2c(nnn2-c2ccc(C)cc2)c1=O` (stereo unspecified), the inhibition is -13%.
With `CCc1nnc(NS(=O)(=O)c2ccc(NC(=O)c3cccc4ccccc34)cc2)s1`, the inhibition was 1.6%.
As for `COc1cc(/C=C2\SC(=O)N(Cc3ccc(F)cc3)C2=O)cc([N+](=O)[O-])c1O`, the inhibition is 0.7%.
On to `Cc1ccc(S(=O)(=O)NNC(=O)c2ccoc2C)cc1`, for which the inhibition is -5.8%.
In the case of `CC(C)(C)c1nc(S(=O)(=O)c2ccc(Cl)cc2)c(N2CCOCC2)o1`, the inhibition was -10.6%.
Turning to `Cc1nc(-c2ccc(S(=O)(=O)N3CCN(CCc4ccccc4)CC3)s2)cs1`, the inhibition is -0.7%.
On to `CSCCC(NC(=O)c1ccccc1)C(=O)N(C)CC(=O)Nc1ccc(N2CCOCC2)cc1` (stereo unspecified), for which the inhibition was -6.8%.
Turning to `O=C(Cc1cccs1)N1CCN(c2ccc(F)cc2)CC1`, the inhibition was -8.1%.
As for `CC1(NC(=O)CC[N+](C)(C)CCO)CS(=O)(=O)CC1S(=O)(=O)[O-]` (stereo unspecified), the inhibition was 0.6%.
As for `O=C(Cn1nc(Cc2cccnc2)c2ccccc2c1=O)Nc1cc(F)ccc1F`, the inhibition is -6.7%.
The same measure for `O=C1C2C(C(=O)N1/N=C/c1cccc([N+](=O)[O-])c1)C1C=CC2C12CC2` (stereo unspecified): 51.6% (active); for `CCCCCOc1ccc(Cl)cc1CN1CCOCC1`: -8.9%; for `COCCNC(=O)c1c(CSc2ccccc2)noc1C(=O)NCc1ccccc1`: -2.5%.
